Source: PubChem (National Center for Advancing Translational Sciences (NCATS))
VDR inhibitor: inhibitors of human vitamin D receptor. Potency, µM, without a hit: max response, negative = inhibition, usual class: inhibitors. P11473. hit rate 0.93% among 400,000. AID 504847. VDR-SRC2-3 peptide fluorescence polarization, 2 h; note: potency is the fitted concentration of half-maximal effect; % is set by controls: 0 for no effect and ±100 for the full control effect
Target sequence (P11473 whole entry, looked up): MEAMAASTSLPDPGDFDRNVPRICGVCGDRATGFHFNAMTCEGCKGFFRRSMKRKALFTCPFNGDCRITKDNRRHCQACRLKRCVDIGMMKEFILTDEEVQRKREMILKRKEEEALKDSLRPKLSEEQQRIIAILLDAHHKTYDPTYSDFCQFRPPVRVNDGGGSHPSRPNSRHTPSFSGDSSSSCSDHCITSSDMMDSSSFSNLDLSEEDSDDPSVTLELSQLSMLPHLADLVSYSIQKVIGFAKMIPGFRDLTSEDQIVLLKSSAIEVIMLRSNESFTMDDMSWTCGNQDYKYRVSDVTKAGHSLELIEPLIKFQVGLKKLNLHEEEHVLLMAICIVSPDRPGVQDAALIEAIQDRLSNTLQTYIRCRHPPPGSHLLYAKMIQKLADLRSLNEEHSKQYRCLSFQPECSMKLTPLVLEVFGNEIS
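FP read-out; VDR + SRC2-3 coactivator peptide; 23 nl compound by pintool; 2 h RT incubation; reagents held at 4 deg C, protected from light.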
Coupling enz: counter-screen for Giardia aldolase inhibitors: coupling enzyme system; coupling enzyme system counterscreen, AmpLite Red fluorescence; activity change, negative = inhibition, % at 58.2 µM, hits read low; hit rate 0.67% among 290,000; AID 2472; in the data active = activity change below about -30%; note: % is set by controls: 0 for no effect and ±100 for the full control effect
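Counterscreen of the coupled detection system alone, without aldolase: glyceraldehyde-3-phosphate coupling enzymes plus AmpLite Red readout. Compounds at 57.5 uM final, 10 min RT preincubation, 20 min RT reaction, fluorescence 525/598 nm.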
RGS12 GoLoco inh: RGS12 GoLoco-Gai1 interaction inhibition | P63096 | hit rate 0.44% among 230,000 | Potency, µM (top dose mostly 61.6 µM), inactives show at the highest dose activity, negative = inhibition, actives largely listed as inhibitors | Gai1:RGS12 GoLoco peptide FP, rhodamine, 10 min; active = well fitted inhibition curve with a large enough effect, not every such curve was filed as active; inactive = no such curve, though single readings can be large or run the other way; note: potency is the fitted concentration of half-maximal effect; % is set by controls: 0 for no effect and ±100 for the full control effect; nearly all actives have a fitted effect of over 30% in size
HTT aggregate: inhibitors of mutant huntingtin aggregate formation in PC12 cells. PC12 HttQ103-GFP aggregates, Acumen cytometry, 40 h. Potency, µM (titrated, usually from 46.1 µM), for inactives: top-dose activity change, negative = inhibition, usual class: inhibitors. hit rate 1.1% among 220,000; note: potency is the fitted concentration of half-maximal effect; % is set by controls: 0 for no effect and ±100 for the full control effect; nearly all actives have a fitted effect of over 60% in size
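PC12 cells with ecdysone-inducible HTT exon1 Q103-GFP, induced by 100 nM tebufenozide, given compounds in a concentration series. GFP aggregates (1–25 um, 6 SD above background) counted in lysates by laser-scanning cytometry, 488 nm excitation.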
KDM4E inh: JMJD2E (human) inhibition | hit rate 1.6% among 230,000 | AID 2147 | Potency, µM (titrated, usually from 57.1 µM), inactives show top-dose activity change, negative = inhibition, actives largely listed as inhibitors | JMJD2E catalytic domain, FDH-coupled NADH fluorescence (FDH is formaldehyde dehydrogenase);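 note: potency is the fitted concentration of half-maximal effect; 0% = wells with enzyme and -100% = buffer wells without enzyme; nearly all actives have a fitted effect of over 50% in size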
Target sequence (B2RXH2 1-337 limits assumed): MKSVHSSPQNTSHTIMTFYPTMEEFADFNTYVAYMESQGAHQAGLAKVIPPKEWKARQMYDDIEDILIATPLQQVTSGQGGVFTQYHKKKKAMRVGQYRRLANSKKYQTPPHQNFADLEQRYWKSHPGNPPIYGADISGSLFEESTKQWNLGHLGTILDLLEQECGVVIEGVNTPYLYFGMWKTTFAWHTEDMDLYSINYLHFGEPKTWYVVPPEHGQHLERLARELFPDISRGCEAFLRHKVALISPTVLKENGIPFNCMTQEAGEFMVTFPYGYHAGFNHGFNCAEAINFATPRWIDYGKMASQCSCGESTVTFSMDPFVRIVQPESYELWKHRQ
HTT ATP protect: protects HTT-Q103 PC12 cells, measured by ATP. Potency, µM (series often up to 56.4 µM), for inactives: cytoprotection (ATP increase), most hits filed as activators. AID 1471. hit rate 0.14% among 230,000. PC12 HTT-Q103 induced, cytoprotection, ATP luminescence, 40 h; note: potency is the fitted concentration of half-maximal effect; % of control where 0% means no effect; nearly all actives have a fitted effect of over 45% in size
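Cells were plated at 1500 per well in phenol red-free DMEM with 5% equine and 5% calf serum. Tebufenozide (100 nM final) and compounds were added, then ATPlite reagent, and luminescence was read.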
VDR confirm: confirmation of human vitamin D receptor inhibitors | shares compounds with VDR inhibitor | VDR-coactivator inhibition assay, qHTS confirmation | Potency, µM, usual class: inhibitors | hit rate 89% among 840; note: potency is the fitted concentration of half-maximal effect
VDR FP fluor: VDR (human) coactivator binding inhibition, fluorescein polarization; shares compounds with VDR inhibitor; VDR-coactivator binding, fluorescein fluorescence polarization; Potency, µM (highest dose often 57.1 µM), for inactives: at the highest dose activity change, negative = inhibition, actives largely listed as inhibitors; hit rate 48% among 840; note: potency is the fitted concentration of half-maximal effect
VDR bla: inhibits human VDR in beta-lactamase reporter cells; shares compounds with VDR inhibitor; hit rate 23% among 840; AID 602202; VDR beta-lactamase reporter cells, FRET ratio; cells co-treated with VDR agonist LG190178; Potency, µM (doses to about 46.1 µM), inactives show at the highest dose activity change, negative = inhibition, hits mostly inhibitors; note: potency is the fitted concentration of half-maximal effect; % is set by controls: 0 for no effect and ±100 for the full control effect
VDR viability: counter-screen for vitamin D receptor inhibitors: cytotoxicity; shares compounds with VDR inhibitor; cytotoxicity counter-screen, cell viability, qHTS; Potency, µM (series often up to 48.3 µM), for the others: at the top dose activity change, negative = cytotoxicity, usual class: cytotoxic; hit rate 18% among 840; AID 602204;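 note: potency is the fitted concentration of half-maximal effect; plate controls were DMSO for no effect and high-concentration cycloheximide for full effect; nearly all actives have a fitted effect of over 75% in size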
An asterisk follows results filed as active; ? = inconclusive; · = not tested or not shown; [ ] = another dose, or the depositor's remark. A selection: hits, their analogues and other compounds. The true share with any hit is near 2.3%. Unless noted, calls come from the whole dose curve; as a rule, active = well fitted curve in the direction sought with a large enough effect; inconclusive = small, poorly fitted or top-dose-only effect, or another doubt; inactive = no such curve, though single readings can be large; an effect the other way counts as inactive or inconclusive.

SMILES	VDR inhibitor	Coupling enz	RGS12 GoLoco inh	HTT aggregate	KDM4E inh	HTT ATP protect	VDR confirm	VDR FP fluor	VDR bla	VDR viability
COc1ccc(C(C2C(=O)CC(C)(C)CC2=O)C2C(=O)CC(C)(C)CC2=O)cc1COCC(F)(F)F	20µM*	6.8	8.4%	?	0.1%	·	5.97*	?	26.0%	11.3%
Cc1ccc2c(=O)c3cccc(CC(=O)O)c3oc2c1C	4.2%	12.9	·	·	·	·	·	·	·	·
CC(=O)Nc1cccc(C(=O)/C=C/c2ccc(Br)cc2)c1	25.1µM*	-2.6	0.3%	16.1%	-1.9%	·	7.08*	8.91µM*	?	-19.5%
O=C(O)COc1ccc(/C=C/C(=O)c2ccc(C3CCCCC3)cc2)cc1	?	8.3	·	·	·	·	7.08*	12.6µM*	?	-8.3%
CN(C)/C=C/C(=O)c1ccn(S(=O)(=O)c2ccccc2)c1	-12.6%	1.6	·	·	·	·	·	·	·	·
O=C(Nc1ccc(Cl)cc1)NC1CCCc2ccccc21 (stereo unspecified)	3.6%	-0.9	3.7%	-6.3%	-3.0%	-26.6%	·	·	·	·
Clc1ccc(Cl)c(-c2nn3c(COc4ccccc4)nnc3s2)c1	?	7.7	4.6%	-7.3%	-5.7%	-6.0%[0.074 µM]	11.2*	7.08µM*	-14.6%	-27.0%
CC(=O)NC1=CC(=O)c2nonc2C1=O	56.2µM*	·	·	·	·	·	2.51*	2.51µM*	2.91µM*	3.77µM*
Cc1ccc(NC(=O)CSc2ncccn2)cc1S(=O)(=O)N1CCOCC1	11.4%	·	·	·	·	·	·	·	·	·
CC(C[N+](C)(C)C)OC(=O)C1(c2ccccc2)CCCC1 (stereo unspecified)	-16.6%	2.1	-21.8%	-10.6%[9.22 µM]	1.0%	17.7%[10 µM]	·	·	·	·
Cc1cccc(N2CCN(C(=O)CCn3c(=O)c4cccn4c4cccnc43)CC2)c1C	-6.0%	·	·	·	·	·	·	·	·	·
O=C(CN(Cc1ccccc1)C(=O)CCC(=O)Nc1nccs1)NCc1ccc(F)cc1	-5.8%	0.6	·	·	·	·	·	·	·	·
O=C(O)C[C@H](NC(=O)CP(=O)(O)O)C(=O)O.[NH-][C@@H]1CCCC[C@@H]1[NH-].[Pt]	·	·	7.2%[14.2 µM]	·	·	2.2%[10 µM]	·	·	·	·
Cn1c(N)c(C(=O)Nc2ccc(-c3ccccc3)cc2)sc1=S	?	0.2	-45.7%	8.9%[9.22 µM]	6.5%	-1.8%[10 µM]	17.8*	22.4µM*	?	?
C=CCSc1nc2sc3c(c2c(=O)n1CC)CCc1ccccc1-3	25.1µM*	-1.2	-40.4%	-29.8%	?	-9.9%	2.67*	?	31.6%	-2.9%
O=C(Nc1ccc(N2CCOCC2)c(F)c1)c1cccs1	6.3%	-0.1	·	·	·	·	·	·	·	·
CC(C)Oc1ccc(C(=O)CCN2CCCCC2)cc1	?	4.0	-2.7%	?	-6.4%	6.0%[1.9 µM]	7.08*	3.16µM*	?	-19.3%
Cc1c(-c2ccc(Cl)cc2)c(=O)oc2c(CN3CCOCC3)c(O)ccc12	18.5%	·	·	·	·	·	·	·	·	·
CC1=NN(c2ccc(F)cc2)C(=O)C1C(c1cccc(O)c1)c1c(C)[nH]n(-c2ccc(F)cc2)c1=O (stereo unspecified)	-12.8%	-5.6	-1.5%	27.6%	-15.2%	-8.1%	·	·	·	·
CCOC(=O)c1sc(N2C(=O)c3oc4ccc(F)cc4c(=O)c3C2c2ccc(O)cc2)nc1C (stereo unspecified)	-6.5%	·	·	·	·	·	·	·	·	·
COc1ccccc1CCNC(=O)c1ccc2nc[nH]c2c1	3.6%	·	·	·	·	·	·	·	·	·
Cc1cccc(N2CC(c3nc4ccc(C)cc4[nH]3)CC2=O)c1 (stereo unspecified)	6.8%	·	·	·	·	·	·	·	·	·
C[C@H]1[C@H](C)CC[C@]2(C(=O)O)CC[C@]3(C)C(=CC[C@@H]4[C@]5(C)C[C@H](O)[C@@H](O)[C@@](C)(CO)[C@@H]5[C@H](O)C[C@@]43C)[C@H]12	·	·	·	·	·	-14.5%[10 µM]	·	·	·	·
Cc1cccc(C(=O)Nc2ccc(C(=O)/C=C/c3ccncc3)cc2)c1	15.8µM*	-4.6	·	·	·	·	7.52*	6.31µM*	?	?
O=C(/C=C/c1ccccc1)Nc1cccc(S(=O)(=O)Nc2ccccc2F)c1	11.2µM*	1.0	-30.0%	9.5%	-15.7%	29.3%[10 µM]	4.23*	?	17.8%	?
SMILES	VDR inhibitor	Coupling enz	RGS12 GoLoco inh	HTT aggregate	KDM4E inh	HTT ATP protect	VDR confirm	VDR FP fluor	VDR bla	VDR viability
Cc1ccc(Nc2c(-c3ccco3)nc3ccc(C)cn23)cc1	-0.3%	·	·	·	·	·	·	·	·	·
Cc1nc2c3cc(F)ccc3n(Cc3ccccc3)c2s1	50.1µM*	-1.4	-2.3%	?	-2.9%	-16.4%[10 µM]	?	?	?	23.4%
N#Cc1c(Nc2ccc(Cl)cc2)s[nH]c1=O	10µM*	8.3	1.4%	-24.9%[9.22 µM]	-12.4%	-22.6%[10 µM]	7.52*	?	1.7%	-14.3%
COc1cc(CC(=O)Nc2ccccc2N2CCOCC2)cc(OC)c1OC	4.7%	6.6	6.9%	2.3%	-26.5%	-33.2%	·	·	·	·
CS(=O)(=O)c1ncc(Cl)c(C(=O)N(Cc2ccc(Cl)cc2)Cc2ccco2)n1	25.1µM*	·	·	·	·	·	2.82*	3.55µM*	16.4µM*	18.9µM*
CCOc1cc(/C=C2\C(=O)N(c3cccc(C(F)(F)F)c3)C(=O)c3ccccc32)ccc1O	?	0.8	4.2%	-5.7%	?	-4.9%[10 µM]	·	·	·	·
CCOC(=O)c1c(NC(=O)c2ccco2)n(C2CCCCC2)c2nc3ccccc3nc12	?	-14.6	15.4%	17.4%	?	-14.5%	3.16*	?	-20.3%	-7.4%
CCN(CC)S(=O)(=O)c1ccc(O)c(NS(=O)(=O)c2ccccc2F)c1	79.4µM*	7.3	-5.0%	-1.2%	-7.0%	24.2%[10 µM]	16.8*	-20.4%	1.8%	11.3%
CCOc1cc(/C=C2\N=C(C)OC2=O)cc(Br)c1OCC(=O)OC	20µM*	-1.9	-8.0%	0.2%	-7.3%	2.2%	10.6*	?	8.3%	6.4%
N[C@@H](C(=O)O)[C@@H]1C[C@H]1C(=O)O	·	·	·	·	·	2.7%[1.9 µM]	·	·	·	·
COc1cccc(/C=C/C(=O)c2cccc([N+](=O)[O-])c2)c1OC	8.91µM*	-0.2	17.4%	18.7%[9.22 µM]	-24.5%	-40.3%[1.9 µM]	3.77*	3.16µM*	?	?
